Source: PubChem (National Center for Advancing Translational Sciences (NCATS))
FMDV inh: antivirals against foot and mouth disease virus; FMDV antiviral cell-based qHTS; 1.2% of 410,000 active; Potency, µM (doses to about 57.9 µM), most hits filed as inhibitors; AID 1159524; calls by dose curve; tested in HEK293T cells; note: read-out not given here; nearly all actives have a fitted effect of over 45% in size
HCMV inh: human cytomegalovirus inhibition; HFF cells, HCMV-luciferase reporter, 72 h; active compounds read low; 4.5% of 410,000 active; activity change, negative = inhibition, % at 57.5 µM; AID 1259415; in the data active = activity change below about -60%; inconclusive = no clear call, values can overlap the other calls; inactive = above about -39%
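Compounds were evaluated in HFFs infected with an HCMV luciferase reporter virus (MOI 1 PFU/cell). Luciferase in lysates collected 72 h post infection served as the replication measure.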
LASV entry inh: blocks Lassa virus binding to or entry into cells | Potency, µM (highest dose often 37.9 µM), most hits filed as inhibitors | Lassa virus pseudotype entry inhibition, cell reporter | AID 540256 | 1.2% of 300,000 active; calls by dose curve; tested in HEK293 cells; note: nearly all actives have a fitted effect of over 50% in size
HCV inh: inhibitors of hepatitis C virus infection. Huh7.5.1 HCVcc-Cre infection, luciferase reporter, 44 h. Potency, µM (top dose mostly 41.8 µM), usual class: inhibitors. 3.4% of 340,000 active. AID 651820; active = well fitted inhibition curve with a large enough effect; inconclusive = small, poorly fitted or top-dose-only effect, or another doubt; inactive = no such curve, though single readings can be large or run the other way
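Compounds are dispensed onto cells plated 4 h earlier at 1,000 per well, with HCVcc-Cre virus (about 0.5 moi) added next. Following 44 h of culture, luminescent signal is measured for 15 sec after 15 min with substrate at room temperature.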
Marburg entry inh: Marburg virus entry inhibition; Marburg virus pseudotyped entry inhibition, cell reporter; Potency, µM (highest dose often 37.8 µM), hits mostly inhibitors; 1.8% of 300,000 active; AID 540276; calls by dose curve; tested in HEK293 cells
Large screens that a line does not name were inactive; ! = not active in a repeat. A selection: hits, their analogues and other compounds. The true share with any hit is near 7.9%.

O=[N+]([O-])c1ccc(C(O)CN2CCN(C/C=C/c3ccccc3)CC2)cc1 (stereo not drawn)	HCV inh 13µM, Marburg entry inh inconclusive
COc1ccccc1CNC(=O)CN1C(=O)COc2ccc(S(=O)(=O)Nc3ccccc3)cc21	none (no result: HCV inh, Marburg entry inh)
Cc1cc(NCc2ccccn2)n2c(nc3ccccc32)c1C#N	none (no result: LASV entry inh, Marburg entry inh)
Fc1ccc(-c2csc(-c3nc(-c4ccc(Br)s4)cs3)n2)cc1	LASV entry inh inconclusive, Marburg entry inh inconclusive (no result: HCV inh)
COc1cccc(NC(=O)Cn2c(=O)n(-c3cccc(OC)c3)c(=O)c3c4c(sc32)CCCC4)c1	Marburg entry inh inconclusive (no result: HCV inh)
COc1ccc(N(Cc2ccccc2)C(=O)c2nc(SC)ncc2Cl)cc1	Marburg entry inh inconclusive (no result: HCV inh)
CCCCCC(C)NC(=S)NC(=O)c1cc(S(=O)(=O)N2CCOCC2)ccc1C (stereo not drawn)	FMDV inh inconclusive, HCMV inh -62.5, LASV entry inh inconclusive, HCV inh inconclusive, Marburg entry inh inconclusive
COc1cccc([C@@H]2NC(=O)CC=C[C@H](C)[C@H](c3cccc(OC)c3)NC(=O)CC=C[C@H]2C)c1	none (no result: FMDV inh, HCMV inh, LASV entry inh, HCV inh)
Cc1cccc(OCC(=O)NNc2c3ccccc3nc3ccccc23)c1	FMDV inh inconclusive, HCMV inh -97, LASV entry inh inconclusive, HCV inh 1µM, Marburg entry inh inconclusive
N/C(=N\OC(=O)c1cccc(Br)c1)c1ccccn1	none (no result: LASV entry inh, Marburg entry inh)
CC(=NNc1nc2ccccc2o1)c1ncccn1	HCMV inh -77, LASV entry inh 0.89µM, HCV inh 3.5µM, Marburg entry inh 0.4µM
C=CCc1ccc(OCC(O)CN2CCC(Cc3ccccc3)CC2)c(OC)c1 (stereo not drawn)	LASV entry inh 12.6µM, HCV inh 6.31µM, Marburg entry inh inconclusive
COc1cc(OC)c(NC(=O)Nc2ccc3c(c2)N(C)C(=O)c2ccccc2S3)cc1Cl	Marburg entry inh 10µM (no result: HCV inh)
CCOC(=O)c1ccc(N2CCCCC2)c(NS(=O)(=O)c2cccc(C(F)(F)F)c2)c1	HCMV inh -65 (no result: LASV entry inh, Marburg entry inh)
Cc1nc2ccccc2n(CC(=O)Nc2cc(Cl)cc(Cl)c2)c1=O	HCMV inh -60.6
CC(=O)Nc1ccccc1-c1nc(CNC(=O)c2ccc(C)cc2)c(C)o1	none (no result: HCMV inh, LASV entry inh, HCV inh, Marburg entry inh)
O=C(N/N=C/c1ccc(F)cc1)c1cc(-c2ccccn2)nc2ccccc12	none
CN1CCN(Cc2c(O)ccc3cc(Br)ccc23)CC1	HCMV inh -68.8, Marburg entry inh inconclusive
CSCCC(NC(=O)c1ccccc1Br)C(=O)NNC(=O)c1cc(C)oc1C (stereo not drawn)	HCMV inh -62.8 (no result: LASV entry inh, Marburg entry inh)
CCOc1ccc(NC(=S)Nc2ccc(OCC)cc2)cc1	HCMV inh -100.0, LASV entry inh inconclusive, Marburg entry inh inconclusive
C=CC(C)(C)c1c(O)c(CC=C(C)C)c(O)c2c(=O)c3ccc(O)c(O)c3oc12	FMDV inh inconclusive, HCV inh 11µM (no result: HCMV inh, LASV entry inh, Marburg entry inh)
CN1CCCN(Cc2ccc(Cl)cc2Cl)CC1	LASV entry inh inconclusive, HCV inh inconclusive (no result: FMDV inh)
O=[N+]([O-])c1ccc(Sc2cccc[n+]2[O-])c2nonc12	FMDV inh 6.31µM, HCMV inh -106.2, LASV entry inh inconclusive, HCV inh 10µM, Marburg entry inh inconclusive
COC(=O)C1(O)CC(c2ccccc2)C(C(=O)c2ccccc2)N1c1ccc(Cl)cc1 (stereo not drawn)	none (no result: FMDV inh, LASV entry inh, HCV inh, Marburg entry inh)
CC(O)[C@@H](O)[C@H]1CNc2nc(N)[nH]c(=O)c2N1 (stereo partly drawn)	none (no result: FMDV inh, HCMV inh, LASV entry inh, HCV inh)
CC(=NNc1nc2ccccc2o1)c1cc2ccccc2cn1	HCMV inh -99, LASV entry inh 0.79µM, HCV inh inconclusive, Marburg entry inh 0.35µM
C=CC[C@@H]1C=C(C(=O)OC)N(C(=O)C(F)(F)F)[C@@H](c2ccccc2Br)[C@@H]1C	none (no result: FMDV inh, HCMV inh, LASV entry inh, HCV inh)
CC(=O)c1ccc(S(=O)(=O)N2CCn3cccc3C2c2ccccc2F)cc1 (stereo not drawn)	none (no result: HCV inh, Marburg entry inh)
Oc1ccc(CCNc2c3ccccc3nc3ccccc23)cc1O	HCMV inh -100.0, LASV entry inh inconclusive, Marburg entry inh 10µM
COc1cccc(-c2nn(C)c3sc(C(=O)Nc4ccc5c(c4)OCCO5)cc23)c1	HCV inh 3.16µM (no result: HCMV inh)
C=CCN1C(=O)CC[C@@]23C1=NC(C(=O)OC)=C(C(=O)OC)[C@@H]2N(C)c1ccccc13	none (no result: FMDV inh, HCMV inh, LASV entry inh, HCV inh)
COc1ccccc1N1CCN(C(=O)C(Sc2ccccc2)c2ccccc2)CC1 (stereo not drawn)	FMDV inh inconclusive, LASV entry inh inconclusive, HCV inh 11µM, Marburg entry inh 6.3µM
O=C(Nc1nnc(CSCc2ccc(F)cc2)s1)c1cccc([N+](=O)[O-])c1	FMDV inh 40µM
CCOc1ccccc1C(=O)NCCCN1CCN(CCCNC(=O)c2ccccc2OCC)CC1	LASV entry inh inconclusive, HCV inh 10µM!
CCn1c(CNC(=O)c2ccc(OC)cc2)nnc1SCC(=O)Nc1ccc(OC)cc1	none (no result: HCV inh)
CCNc1nc(CN2CCCCC2)nc2scc(-c3ccccc3)c12	FMDV inh inconclusive, HCMV inh -95, LASV entry inh inconclusive, HCV inh 10µM, Marburg entry inh 4.5µM
CCOc1ccccc1C(=O)Nc1ccccc1C(N)=O	none
Cc1nc(-c2ccc(NC(=O)CC(C)C)cc2)cs1	HCMV inh -76.0, LASV entry inh inconclusive
Cc1ccc(C(=O)N2N=C(c3cccc(NS(C)(=O)=O)c3)CC2c2cccs2)cc1 (stereo not drawn)	HCMV inh -60.0, HCV inh inconclusive (no result: LASV entry inh, Marburg entry inh)
CCOC(=O)c1cc(-c2ccccc2)n(-c2cccc(C(=O)Nc3cccc(C(C)=O)c3)c2)c1C	none (no result: HCV inh, Marburg entry inh)
COC(=O)c1ccc(N2CCCCC2)c(NS(=O)(=O)c2ccc(C)cc2)c1	HCV inh 13µM, Marburg entry inh inconclusive (no result: FMDV inh)
CC1CCN(C(=O)c2ccc(NS(=O)(=O)c3ccccc3)cc2)CC1	LASV entry inh inconclusive
Cc1ccc(NC(=O)c2cnn3c(C(F)F)cc(-c4ccccc4)nc23)c(C)c1	none (no result: HCV inh)
CN(CC(=O)Nc1nc2ccccc2s1)S(=O)(=O)c1ccc(Br)cc1	FMDV inh 35.5µM, HCV inh inconclusive
CC1CCN(c2ccc3c(c2)S(=O)(=O)c2cccc(C(=O)NC4CC4)c2C3=O)CC1	HCMV inh -61.6 (no result: LASV entry inh, Marburg entry inh)
